The full ranking holds about 3,200 compounds; the median of “TSA(with NAD+) / Primary screening (TSA) / delta Tm (K)” is about -0.04, and the highest 2% start at about 0.37. The sample holds the highest values, similar compounds and a random draw of the others, so the mix is not that of the screen.
Molecular target: NAD-dependent deacetylase Sirtuin 1 (human, UniProt Q96EB6)
Experiment: primary screen, delta tm
Parameters: single well (n = 1, as 'the same TSA')
Conditions: 10 µM

NAD-dependent deacetylase Sirtuin 1, sequence (Q96EB6 2-747 limits assumed): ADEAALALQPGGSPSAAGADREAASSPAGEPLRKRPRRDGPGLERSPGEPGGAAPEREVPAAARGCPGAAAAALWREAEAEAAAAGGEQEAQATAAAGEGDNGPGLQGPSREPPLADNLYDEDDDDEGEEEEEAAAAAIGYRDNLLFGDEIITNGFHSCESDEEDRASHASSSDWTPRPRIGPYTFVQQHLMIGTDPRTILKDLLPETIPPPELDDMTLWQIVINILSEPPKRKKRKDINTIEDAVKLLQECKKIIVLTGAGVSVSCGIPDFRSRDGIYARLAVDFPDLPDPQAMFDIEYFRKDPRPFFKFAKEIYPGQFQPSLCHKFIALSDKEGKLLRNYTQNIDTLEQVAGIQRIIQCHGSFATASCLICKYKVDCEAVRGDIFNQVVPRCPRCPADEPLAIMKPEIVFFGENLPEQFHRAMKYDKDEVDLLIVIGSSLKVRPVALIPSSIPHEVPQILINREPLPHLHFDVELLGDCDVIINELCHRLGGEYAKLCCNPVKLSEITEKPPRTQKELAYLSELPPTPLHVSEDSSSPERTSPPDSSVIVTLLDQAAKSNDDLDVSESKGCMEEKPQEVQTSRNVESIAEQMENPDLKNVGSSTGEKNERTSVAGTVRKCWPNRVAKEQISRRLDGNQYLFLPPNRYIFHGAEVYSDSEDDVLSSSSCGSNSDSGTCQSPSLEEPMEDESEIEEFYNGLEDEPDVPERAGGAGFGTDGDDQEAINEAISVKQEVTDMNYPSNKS

Row | Structure (SMILES) | TSA(with NAD+) / Primary screening (TSA) / delta Tm (K)
1 | COc1ccccc1NS(=O)(=O)c1cccc(NC(=O)c2oc3ccccc3c2CSC)c1 | -0.08
2 | CCNC(=O)c1cccc(NC(=O)C2CCN(S(=O)(=O)c3cc(C(C)(C)C)ccc3C)CC2)c1 | 0.16
3 | O=c1[nH]cnc2c(Cl)cc(Cl)cc12 | -0.16
4 | O=C(NC(=S)Nc1ccc(-c2nc3ccccc3[nH]2)cc1)C12CC3CC(CC(C3)C1)C2 | 0.43
5 | Cc1ccc(N(C)S(=O)(=O)c2cccc(C(=O)Nc3ccncc3)c2)cc1 | -0.15
6 | COc1ccc(-c2cc(NC(=O)CCNC(=O)c3ccc(Cl)cc3)ccc2OC(F)F)cc1 | 0.45
7 | Cc1c(C=C2C(=O)NC(=S)NC2=O)c2ccccn2c1C(=O)c1cccc([N+](=O)[O-])c1 | -0.03
8 | Cc1ccc(N(C)S(=O)(=O)c2cccc(C(=O)Oc3ccc4c(C)cc(=O)oc4c3)c2)cc1 | 0.16
9 | CCSC1CCC(NC(=O)Cc2cnc3ccccc3c2)C1 (stereo not drawn) | -0.11
10 | COc1cccc(NC(=O)c2cccc(S(=O)(=O)N(C)c3ccc(C)cc3)c2)c1 | -0.06
11 | O=C(CCc1ccccc1)NC1CCN(c2ccc([N+](=O)[O-])c3cccnc23)CC1 | -0.21
12 | O=C(CC12CC3CC(CC(C3)C1)C2)NN/C=C1/C(=O)N(Cc2ccccc2)C(=O)c2ccccc21 | 0.19
13 | Cc1sc2ncnc(N3CCC(C(=O)N4CCC(C(N)=O)CC4)CC3)c2c1C | -0.03
14 | COc1ccccc1-c1noc(C(C)NC(=O)C(C)NC(C)=O)n1 (stereo not drawn) | -0.01
15 | NC(=O)C1CCN(c2ncnc3sc4c(c23)CCCCC4)CC1 | 0.26
16 | CNS(=O)(=O)c1ccc(CCC(=O)Nc2ccccc2Cc2ccccc2)cc1 | 0.07
17 | C[C@@H](N)CCO | -0.05
18 | COC(=O)C[C@H](N)C(=O)O | 0.02
19 | Cc1ccc2nc(-c3ccccc3)c(N)n2c1 | 0.38
20 | NC(=O)C1CCN(c2nc(-c3cccs3)nc3sc4c(c23)CCCC4)CC1 | 2.33
21 | CN1CCC(Sc2ccc3ccccc3c2)C1=O (stereo not drawn) | -0.19
22 | CCOC(=O)C1=C(COC(=O)c2sc(-c3ccco3)nc2-c2ccccc2)NC(=O)NC1 | 0.06
23 | O=C(CSc1nnnn1-c1ccc(O)cc1)N1N=C(c2ccc3ccccc3c2)CC1c1ccccc1 (stereo not drawn) | 0.66
24 | O=C(COC(=O)c1cccc(NS(=O)(=O)/C=C/c2ccccc2)c1)NC12CC3CC(CC(C3)C1)C2 | -0.01
25 | Cc1cnc(N2CCC(Oc3ccnc(C(N)=O)c3)CC2)s1 | -0.16

Row | Structure (SMILES) | TSA(with NAD+) / Primary screening (TSA) / delta Tm (K)
26 | Cc1ccc(NC(=O)c2cccc(S(=O)(=O)N(C)c3ccc(C)cc3)c2)cc1 | 0.29
27 | NC(=O)c1cc(NC(=O)CC(c2ccccc2)c2ccccc2)cc(C(N)=O)c1 | -0.06
28 | Cc1nc(-c2ccc(CCNC(=O)c3ccc(NC(N)=O)cc3)s2)cs1 | 0.08
29 | Cn1c(=O)c2ccccc2n2c(COC(=O)Cn3nc(-c4ccc(F)cc4)oc3=O)nnc12 | -0.03
30 | Cc1cc(NN)n2nc(C(F)(F)F)c(-c3ccc(Cl)cc3)c2n1 | 0.37
31 | COc1ccc(C(=O)NC2CCCC2(C)CO)cc1-c1ccccn1 (stereo not drawn) | -0.23
32 | CCNC(=O)NCc1ccc(NC(=O)Cc2cn(CC)c3ccccc23)cc1 | 0.09
33 | Cc1sc2nc(-c3cccs3)nc(N3CCC(C(N)=O)CC3)c2c1C | 0.53
34 | CN(c1ccccc1)S(=O)(=O)c1cccc(C(=O)Nc2ccccc2)c1 | -0.01
35 | CCC(=O)c1ccc(OCC(=O)NNC(=O)c2cc(C)oc2C)cc1 | -0.03
36 | Nc1nc(-c2c(-c3ccccc3)[nH]c3ccccc23)cs1 | 0.16
37 | NC(=O)C1CCN(c2ncnc3sc4c(c23)CCCC4)CC1 | 0.32
38 | O=C(CCCc1nc2ccccc2c(=O)[nH]1)N1CC2CC3CC(C2)CC1C3 | -0.01
39 | CC(=O)Nc1ccc(NC(=O)c2cccc(C(N)=O)c2)cc1C | -0.12
40 | Cc1ccccc1CNC(=O)CSc1nc2ccsc2c(=O)n1C | -0.22
41 | COc1ccc(N(C)S(=O)(=O)c2cccc(C(=O)Nc3cccc(Br)c3)c2)cc1 | 0.32
42 | Cc1sc2nc(-c3cccnc3)nc(N3CCC(C(N)=O)CC3)c2c1C | -0.01
43 | CCCNc1nnc(S)s1 | -0.33
44 | CC(=O)Nc1ccc(NCc2nnc3n(C)c(=O)c4ccccc4n23)cc1 | -0.12
45 | C/C(=N/N)c1ccc2c(c1)-c1ccccc1C2 | -0.14
46 | CC(=O)N1N=C(c2ccc(O)cc2)CC1c1ccccc1 (stereo not drawn) | 0.36
47 | NC(=O)C1CCN(c2ncnc3sc4c(c23)CCC4)CC1 | -0.04
48 | COC(=O)c1cc(NC(=O)CN2C(=O)NC(C)(c3ccc4ccccc4c3)C2=O)cc(C(=O)OC)c1 (stereo not drawn) | 0.19
49 | Cc1ccc(N(C)S(=O)(=O)c2cccc(C(=O)Nc3cccc(C(=O)NC4CC4)c3)c2)cc1 | -0.03
50 | O=C1/C(=C/c2cnn(-c3ccccc3)c2)Oc2cc(O)ccc21 | 0.99

Row | Structure (SMILES) | TSA(with NAD+) / Primary screening (TSA) / delta Tm (K)
51 | CN(c1ccccc1)S(=O)(=O)c1cccc(NC(=O)c2ccc(C(N)=O)cc2)c1 | -0.01
52 | Cc1n[nH]c(=O)c(C(=O)NNC(=O)CC23CC4CC(CC(C4)C2)C3)c1C | 0.19
53 | COc1ccc(/C=C2/Oc3cc(O)ccc3C2=O)c(OC)c1 | 0.12
54 | Cc1ccc(C(C)(C)C)cc1S(=O)(=O)Nc1cccc(C(=O)NNC(=O)c2cccc(S(=O)(=O)Nc3cccc(C(F)(F)F)c3)c2)c1 | 0.65
55 | N#Cc1c2c(c(Cl)n3c1nc1ccccc13)CCCC2 | 0.03
56 | O=C(COC(=O)C1=COCCO1)Nc1cccc2ccccc12 | 0.09
57 | CS(=O)(=O)c1ccc(NCCNC(=O)C23CC4CC(C2)CC(c2ccccc2)(C4)C3)c([N+](=O)[O-])c1 | 0.18
58 | O=C1/C(=C/c2cccc(O)c2)Oc2cc(O)ccc21 | -0.14
59 | O=S(=O)(c1ccc(C(F)(F)F)cc1)N1CCNCC1 | 0.03
60 | Cc1cccc(-n2ccnc2SCC(=O)Nc2ccc(S(=O)(=O)Nc3nccs3)cc2)c1C | 0.13
61 | CN(c1ccccc1)S(=O)(=O)c1cccc(C(=O)NCCc2c[nH]c3ccccc23)c1 | 0.17
62 | c1ccc(-c2[nH]c3c(ccc4ccccc43)c2-c2ccccc2)cc1 | 0.29
63 | CC(OC(=O)Cc1c[nH]c2ccccc12)C(=O)Nc1ccc(C(N)=O)cc1 (stereo not drawn) | 0.12
64 | CC1COCCN1c1ncnc2ccsc12 (stereo not drawn) | 0.03
65 | Cc1sc2nc(CSc3ccccc3)nc(N3CCCC(C(N)=O)C3)c2c1C (stereo not drawn) | -0.18
66 | CCCCOc1cc(C2NC(N)=Nc3nc4ccccc4n32)ccc1OC (stereo not drawn) | -0.22
67 | COC(=O)/C=C1/NC(=O)CS1 | -0.13
68 | Cc1cccc(NS(=O)(=O)c2cccc(C(=O)OCC(=O)NC(=O)NC34CC5CC(CC(C5)C3)C4)c2)c1 | 0.46
69 | O=c1c2ccccc2ncn1CC(O)c1ccccc1Cl (stereo not drawn) | 0.38
70 | Cc1ccc(N(C)S(=O)(=O)c2cccc(C(=O)Nc3ccccc3Cl)c2)cc1 | -0.13
71 | Cc1ccc(-c2nn(-c3ccccc3)cc2C=C2C(=O)NC(=O)NC2=O)o1 | -0.59
72 | CN(c1cccc(Cl)c1)S(=O)(=O)c1cccc(C(=O)Nc2cccc(C#N)c2)c1 | 0.45
73 | CCCCn1ccnc1C(=O)c1cccc(S(=O)(=O)N(C)c2ccccc2)c1 | -0.08
74 | CN(c1ccccc1)S(=O)(=O)c1cccc(NC(=O)CNc2cccc3ccccc23)c1 | 0.41
75 | CCC(=O)Nc1cccc(C(=O)NNC(=O)c2nc(-c3ccccc3)n(-c3ccccc3)n2)c1 | -0.06

Row | Structure (SMILES) | TSA(with NAD+) / Primary screening (TSA) / delta Tm (K)
76 | COc1ccc(N(C)S(=O)(=O)c2cccc(C(=O)Nc3ccc(OC)c(OC)c3)c2)cc1 | -0.04
77 | Cc1ccccc1CC(=O)Nc1ccc(N2CCN(Cc3ccccc3)CC2)cc1 | 0.09
78 | NC(=O)c1ccc(NC(=O)COC(=O)c2cc3c(s2)CCCCC3)cc1 | -0.13
79 | CN(C)Cc1ccc(C(=O)Nc2cccc(C(=O)NC3CC3)c2)cc1 | 0.01
80 | Cc1ccc(-n2nnnc2SCc2nc3c(cnn3-c3ccccc3)c(=O)[nH]2)cc1 | -0.11
81 | CCCN1CCN(CCCOc2ccccc2)CC1 | -0.12
82 | Cc1cc(C=C2C(=O)NC(=S)NC2=O)c(C)n1-c1cccc(C(F)(F)F)c1 | -0.73
83 | NC(=O)CCN(Cc1ccccc1)C(=O)COC(=O)C12CC3CC(C1)CC(c1ccccc1)(C3)C2 | -0.03
84 | O=C1/C(=C/c2ccccc2OC(F)F)Oc2cc(O)ccc21 | 0.15
85 | COc1ccc(C(=O)OC(C)C(=O)Nc2ccc(C(N)=O)cc2)c(OC)c1 (stereo not drawn) | -0.01
86 | CC(CNCCS(=O)(=O)C(C)(C)C)c1ccccc1 (stereo not drawn) | -0.03
87 | Cc1nc(N2CCN(c3ncccc3C(N)=O)CC2)c2c3c(sc2n1)CCC3 | 0.02
88 | O=C(NCc1ccccc1O)c1ccc2c(c1)C(=O)c1ccccc1-2 | -0.03
89 | COc1ccccc1C1C(C(=O)/C=C/c2ccco2)=C(O)C(=O)N1CCCN1CCOCC1 (stereo not drawn) | -0.18
90 | Cc1ccc(C23CC4CC(CC(C(=O)OCC(N)=O)(C4)C2)C3)cc1C | -0.16
91 | Cc1ccc(C23CC4CC(CC(C(=O)OC(C)C(=O)Nc5ccc(S(N)(=O)=O)cc5)(C4)C2)C3)cc1C (stereo not drawn) | 0.43
92 | Cc1ccc([N+](=O)[O-])cc1S(=O)(=O)Nc1ccc(C(=O)OC(C)C(=O)NC23CC4CC(CC(C4)C2)C3)cc1 (stereo not drawn) | 0.76
93 | O=C(CCc1c[nH]c2ccccc12)NCCc1ccco1 | -0.11
94 | Cc1ccc(N(C)S(=O)(=O)c2cccc(C(=O)Nc3ccc(Br)c(C)c3)c2)cc1 | 0.73
95 | CC(=O)N1N=C(c2ccccc2)CC1c1ccc(Br)cc1 (stereo not drawn) | -0.08
96 | N#CC(C(=O)c1ccc(NS(=O)(=O)c2ccccc2)cc1)c1nc(-c2ccccn2)cs1 (stereo not drawn) | 0.47
97 | NC1=C(c2nc3ccccc3[nH]2)C(=O)CN1c1ccc(CC(=O)O)cc1 | -0.03
98 | CCc1c(C)c(C#N)c2nc3ccccc3n2c1Cl | -0.05
99 | CC12CCC(C/C1=N/N=C1/CC3CCC1(C)C3(C)C)C2(C)C | -0.29

— PMC6925144, “A prospective compound screening contest identified broader inhibitors for Sirtuin 1” (Scientific Reports, 2019)
